Results from PubChem BioAssay (Tox21).
Records with an inconclusive call do not appear. Active and inactive are the calls of the source. Unless noted, calls follow the shape of the dose curve; as a rule, active = well fitted curve in the direction sought with a large enough effect in the repeat runs; inconclusive = weak or mixed curves; inactive = no such curve, though single readings can be large; an effect the other way counts as inactive or inconclusive.

Key:
[1] = qHTS assay to identify small molecule agonists of the estrogen receptor alpha (ER-alpha) signaling pathway in the presence of an antagonist - cell viability counter screen (AID 1259386);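 also: series mostly up to about 92 µM; cells exposed to compounds for 22 h at 37 °C before the viability read; nearly all actives have a fitted effect of over 30% in size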
How it was run: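 VM7Luc4E2 cells (endogenous full-length ER-alpha, 4×ERE-luciferase) were held 5 days in phenol red-free medium with 10% charcoal-stripped FBS, plated, then given 10.0nM ICI-182,780 and compounds at 15 concentrations for 22hr at 37C; viability read by CellTiter-Fluor fluorescence.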

[2] = target: Progesterone receptor (Homo sapiens) (UniProt P06401); experiment: qHTS assay to identify small molecule agonists of the progesterone receptor (PR) signaling pathway (AID 1346784; calls by dose curve; also: nearly all actives have a fitted effect of over 30% in size; also: potency is read from the fitted curve at half-maximal effect)
How it was run: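 Fluorescence from LiveBLAzer B/G FRET substrate cleavage (2 hr, RT) reported PR activation in PR-UAS-bla HEK 293T cells treated 16 hr at 37C/5% CO2 with compounds; medium contained 2% charcoal-stripped FBS.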

[3] = target: Progesterone receptor (Homo sapiens) (UniProt P06401); experiment: qHTS assay to identify small molecule antagonists of the progesterone receptor (PR) signaling pathway (AID 1346795; active = well fitted inhibition curve with a large enough effect in the signal ratio in the repeat runs, not every such curve was filed as active; the % refers to the signal ratio)
How it was run: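 Fluorescence intensity measured 2 hr after adding beta-lactamase FRET substrate to PR-UAS-bla HEK293T cells that had been co-treated 16 hr with compound and 1 nM R5020 (final concentration) in 2% charcoal-stripped FBS.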

[4] = qHTS assay to identify small molecule antagonists of the progesterone receptor (PR) signaling pathway - cell viability counter screen (AID 1346798); also: nearly all actives have a fitted effect of over 50% in size; also: potency is read from the fitted curve at half-maximal effect; as to activity change, negative = cytotoxicity: series mostly up to about 92 µM
How it was run: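 CellTiter-Glo luminescence; PR-UAS-bla HEK293T, 3,000 cells/well; compound + R5020, 16 hr, 37C/5% CO2; 30 min RT before read.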

[5] = qHTS assay to identify small molecule agonists of the progesterone receptor (PR) signaling pathway - cell viability counter screen (AID 1346799; calls by dose curve; also: nearly all actives have a fitted effect of over 45% in size)
How it was run: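 In parallel with the beta-lactamase readout, cytotoxicity toward PR-UAS-bla HEK293T cells was measured by CellTiter-Glo luminescence following 16 hr compound incubation in 2% charcoal-stripped FBS medium.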

[6] = qHTS assay to identify small molecule agonists of the TGF-beta/Smad signaling pathway - cell viability counter screen (AID 1346829); also: top concentration of the series differs between compounds; nearly all actives have a fitted effect of over 45% in size
How it was run: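 Same-well cytotoxicity: CellTiter-Glo added after the 2 hr room-temperature beta-lactamase substrate step, luminescence measured 30 min later; cells had 5 hr of compound at 37 C.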

[7] = qHTS assay to identify small molecule agonists of the TGF-beta/Smad signaling pathway (AID 1346859; active = well fitted activation curve with a large enough effect in the signal ratio in the repeat runs, not every such curve was filed as active; the % refers to the signal ratio; also: series mostly up to about 77 µM)
How it was run: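 After overnight seeding, SBE-bla HEK 293T cells are dosed with compounds in DMSO and kept 5 hr at 37 C, 5% CO2. LiveBLAzer-type FRET substrate is then applied for 2 hr at room temperature.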

[8] = target: Thyrotropin-releasing hormone receptor (Homo sapiens) (UniProt P34981); experiment: qHTS assay to identify small molecule antagonists of the thyrotropin-releasing hormone receptor (TRHR) signaling pathway (AID 1346877; active = well fitted inhibition curve with a large enough effect in the repeat runs, not every such curve was filed as active; also: series mostly up to about 51 µM)
How it was run: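 TRHR-expressing HEK293 cells were seeded, cultured 18 h at 37 °C, then loaded with calcium dye for 2 h. Compounds were pre-incubated 5 min at room temperature before 1 nM TRH (final) was added, and kinetic fluorescence was recorded for 3 min.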

[9] = target: Thyrotropin-releasing hormone receptor (Homo sapiens) (UniProt P34981); experiment: qHTS assay to identify small molecule agonists of the thyrotropin-releasing hormone receptor (TRHR) signaling pathway (AID 1346891; calls by dose curve; also: series mostly up to about 58 µM)
How it was run: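 Compounds were tested as agonists at 15 concentrations, in triplicate, on TRHR-Hek293 cells; calcium-sensitive dye fluorescence was recorded for 3 min following addition.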

[10] = Human pregnane X receptor (PXR) small molecule agonists, qHTS cell viability counter screen (AID 1346977); also: nearly all actives have a fitted effect of over 50% in size
How it was run: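 Viability counter screen: CellTiter-Fluor signal in PXR-Luc HepG2 cells, 24hr compound exposure, 37C, 5% CO2.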

[11] = Caspase-3/7 induction in HepG2 cells by small molecules, qHTS assay (AID 1346978); also: nearly all actives have a fitted effect of over 15% in size
How it was run: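 Wild-type HepG2 cells (2,000/well) were settled 5 h at 37 C, 5% CO2, then exposed to compounds in DMSO for 17 h. Caspase-3/7 activity was read by luminescence 30 min after adding Caspase-Glo 3/7 reagent at room temperature.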

[12] = Caspase-3/7 induction in CHO-K1 cells by small molecules, qHTS assay (AID 1346980); also: nearly all actives have a fitted effect of over 15% in size
How it was run: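 Wild-type cells were seeded at 1,500 per well and settled 5 hr at 37 C, 5% CO2, then exposed to DMSO-dissolved compounds for 17 hr. Caspase-Glo 3/7 reagent was added, and luminescence was read after 30min at room temperature.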

[13] = target: Nuclear receptor subfamily 1 group I member 2 (Homo sapiens) (UniProt O75469); experiment: Human pregnane X receptor (PXR) small molecule agonists, qHTS assay (AID 1346982); also: nearly all actives have a fitted effect of over 35% in size
How it was run: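 PXR-Luc HepG2 cells (CYP3A4 promoter-driven luciferase) were seeded in medium with 5% charcoal-stripped FBS, left 5 hr at 37 C, then exposed to compounds in DMSO for 24 hr. Luminescence was read after ONE-Glo addition.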

[14] = Caspase-3/7 induction in CHO-K1 cells by small molecules, qHTS cell viability counter screen (AID 1346979); also: nearly all actives have a fitted effect of over 35% in size
How it was run: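 Viability readout by fluorescence (CellTiter-Fluor) on wild-type CHO-K1 cells exposed for 16hr at 37C and 5% CO2 to compounds delivered in DMSO; reagent incubated 1hr before reading.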

[15] = Caspase-3/7 induction in HepG2 cells by small molecules, qHTS cell viability counter screen (AID 1346981); also: series mostly up to about 92 µM; nearly all actives have a fitted effect of over 30% in size
How it was run: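 Wild-type HepG2 cells (2,000/well) were allowed to settle for 5 hr at 37 C, 5% CO2, then dosed with compounds in DMSO by pin transfer. After 16 hr at 37 C, CellTiter-Fluor was added and fluorescence read 1 hr later.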

[16] = qHTS assay to identify small molecule agonists or antagonists of the thyroid stimulating hormone receptor (TSHR) signaling pathway - wild type cell line counter screen (AID 1259384; calls by dose curve)
How it was run: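 Wild-type HEK293 cells were plated 18 h at 37 C/5% CO2, pin-dosed with compound plus Ro20-1724 medium, held 30 min at room temperature, then given cAMP-d2 and anti-cAMP-cryptate; fluorescence was read after 1 h. Fifteen concentrations, triplicate.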

[17] = target: Thyrotropin receptor (Homo sapiens) (UniProt P16473); experiment: qHTS assay to identify small molecule antagonists of the thyroid stimulating hormone receptor (TSHR) signaling pathway (AID 1259385; calls by dose curve; also: nearly all actives have a fitted effect of over 20% in size)
How it was run: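 TSHR-HEK293 cells were plated and held 18 h at 37C/5% CO2, then given compound plus Ro20-1724 and stimulated with TSH at 1.5 ng/mL final. After 30 min at room temperature, cAMP was detected with cAMP-d2/anti-cAMP-cryptate (1 h) by fluorescence.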

[18] = qHTS assay to identify small molecule antagonists of the TGF-beta/Smad signaling pathway - cell viability counter screen (AID 1346824); also: nearly all actives have a fitted effect of over 50% in size
How it was run: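 SBE-bla HEK 293T cells were plated overnight at 37 C, then given compounds in DMSO plus TGF-beta1 (added as 0.25 ng/mL solution) for 5 hr. After the bla read, CellTiter-Glo was added to the same wells and luminescence read after 30 min at room temperature.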

[19] = target: Nuclear receptor subfamily 1 group I member 2 (Rattus norvegicus) (UniProt Q9R1A7); experiment: Rat pregnane X receptor (rPXR) activation by small molecules, qHTS assay (AID 1346983); details: rPXR luciferase reporter cells, One-Glo luminescence, 24 h; max activation: active compounds read high; also: nearly all actives have a fitted effect of over 20% in size
How it was run: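 Cell-based rPXR luciferase reporter assay, 2,000 cells per well, rested 5hr at 37 C before compound addition in DMSO, then 24 hr at 37 C. One-Glo reagent was added and luminescence read after 30 min at room temperature.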
% is scaled to controls: 0 for no effect and ±100 for the full control effect.

Chain of Thyrotropin receptor (Homo sapiens) (P16473 whole entry, looked up): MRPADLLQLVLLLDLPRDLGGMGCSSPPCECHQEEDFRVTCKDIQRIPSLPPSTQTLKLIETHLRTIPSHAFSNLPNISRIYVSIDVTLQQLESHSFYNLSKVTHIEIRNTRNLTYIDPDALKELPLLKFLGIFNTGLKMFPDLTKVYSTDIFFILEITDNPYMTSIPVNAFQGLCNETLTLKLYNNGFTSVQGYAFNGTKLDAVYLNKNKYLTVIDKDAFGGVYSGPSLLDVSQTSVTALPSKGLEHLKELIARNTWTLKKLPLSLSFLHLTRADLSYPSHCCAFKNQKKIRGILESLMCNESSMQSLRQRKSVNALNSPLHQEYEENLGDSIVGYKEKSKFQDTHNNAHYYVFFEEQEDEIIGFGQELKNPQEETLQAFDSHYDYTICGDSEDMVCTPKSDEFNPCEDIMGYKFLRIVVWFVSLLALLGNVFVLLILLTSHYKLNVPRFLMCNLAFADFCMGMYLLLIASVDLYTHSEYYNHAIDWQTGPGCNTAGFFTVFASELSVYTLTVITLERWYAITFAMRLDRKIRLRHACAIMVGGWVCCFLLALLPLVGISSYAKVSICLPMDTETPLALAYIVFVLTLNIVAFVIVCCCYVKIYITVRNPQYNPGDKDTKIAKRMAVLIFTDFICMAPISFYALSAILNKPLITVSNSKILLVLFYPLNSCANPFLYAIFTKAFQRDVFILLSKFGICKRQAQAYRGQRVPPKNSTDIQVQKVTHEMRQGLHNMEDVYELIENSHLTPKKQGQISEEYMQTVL
Chain of Progesterone receptor (Homo sapiens) (P06401 whole entry, looked up): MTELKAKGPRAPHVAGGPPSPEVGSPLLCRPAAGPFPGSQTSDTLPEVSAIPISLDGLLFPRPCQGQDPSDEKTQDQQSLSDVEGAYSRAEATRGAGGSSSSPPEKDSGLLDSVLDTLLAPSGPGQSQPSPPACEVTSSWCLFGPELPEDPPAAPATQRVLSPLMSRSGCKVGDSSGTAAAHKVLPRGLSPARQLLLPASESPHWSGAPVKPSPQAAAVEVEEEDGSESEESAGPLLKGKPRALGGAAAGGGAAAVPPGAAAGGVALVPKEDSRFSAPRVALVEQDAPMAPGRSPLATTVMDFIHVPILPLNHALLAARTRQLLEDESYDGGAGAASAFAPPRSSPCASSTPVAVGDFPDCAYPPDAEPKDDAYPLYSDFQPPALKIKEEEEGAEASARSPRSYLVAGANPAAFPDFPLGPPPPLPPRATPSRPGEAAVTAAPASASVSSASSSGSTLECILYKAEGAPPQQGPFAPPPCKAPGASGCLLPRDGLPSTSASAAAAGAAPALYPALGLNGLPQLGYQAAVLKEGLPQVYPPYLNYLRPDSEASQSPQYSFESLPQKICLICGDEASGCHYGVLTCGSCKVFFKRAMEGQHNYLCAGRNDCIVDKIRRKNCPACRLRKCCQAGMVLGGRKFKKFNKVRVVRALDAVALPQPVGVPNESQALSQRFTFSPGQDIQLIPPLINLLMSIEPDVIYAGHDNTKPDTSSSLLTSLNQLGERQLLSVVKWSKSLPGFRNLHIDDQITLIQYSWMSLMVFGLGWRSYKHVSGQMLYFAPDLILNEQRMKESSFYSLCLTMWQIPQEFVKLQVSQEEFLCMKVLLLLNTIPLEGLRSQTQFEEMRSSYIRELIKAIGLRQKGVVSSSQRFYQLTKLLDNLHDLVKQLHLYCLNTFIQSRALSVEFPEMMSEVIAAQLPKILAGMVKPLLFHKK
Chain of Nuclear receptor subfamily 1 group I member 2 (Homo sapiens) (O75469 whole entry, looked up): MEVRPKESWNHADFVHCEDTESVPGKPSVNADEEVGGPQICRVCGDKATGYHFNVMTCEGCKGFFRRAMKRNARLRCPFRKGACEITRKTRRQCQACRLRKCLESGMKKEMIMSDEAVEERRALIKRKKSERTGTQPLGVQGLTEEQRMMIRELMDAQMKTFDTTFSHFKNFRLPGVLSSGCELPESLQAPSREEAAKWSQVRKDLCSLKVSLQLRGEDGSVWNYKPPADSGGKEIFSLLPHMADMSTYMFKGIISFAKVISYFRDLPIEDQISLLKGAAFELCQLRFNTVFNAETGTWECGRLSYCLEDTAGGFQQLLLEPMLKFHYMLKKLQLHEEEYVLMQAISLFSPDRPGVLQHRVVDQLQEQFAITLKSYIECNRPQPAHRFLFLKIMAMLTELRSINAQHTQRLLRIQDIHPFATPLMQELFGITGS
Chain of Thyrotropin-releasing hormone receptor (Homo sapiens) (P34981 whole entry, looked up): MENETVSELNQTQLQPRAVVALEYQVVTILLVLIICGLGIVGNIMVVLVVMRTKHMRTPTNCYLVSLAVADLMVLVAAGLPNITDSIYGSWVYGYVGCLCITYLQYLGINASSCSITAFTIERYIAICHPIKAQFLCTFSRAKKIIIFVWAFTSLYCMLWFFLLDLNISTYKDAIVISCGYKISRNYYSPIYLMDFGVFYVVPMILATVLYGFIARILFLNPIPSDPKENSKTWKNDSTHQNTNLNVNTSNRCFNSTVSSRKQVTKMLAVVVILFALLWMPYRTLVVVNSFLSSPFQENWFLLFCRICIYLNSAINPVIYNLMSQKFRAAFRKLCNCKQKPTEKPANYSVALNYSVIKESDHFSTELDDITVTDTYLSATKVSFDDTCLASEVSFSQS
Chain of Nuclear receptor subfamily 1 group I member 2 (Rattus norvegicus) (Q9R1A7 whole entry, looked up): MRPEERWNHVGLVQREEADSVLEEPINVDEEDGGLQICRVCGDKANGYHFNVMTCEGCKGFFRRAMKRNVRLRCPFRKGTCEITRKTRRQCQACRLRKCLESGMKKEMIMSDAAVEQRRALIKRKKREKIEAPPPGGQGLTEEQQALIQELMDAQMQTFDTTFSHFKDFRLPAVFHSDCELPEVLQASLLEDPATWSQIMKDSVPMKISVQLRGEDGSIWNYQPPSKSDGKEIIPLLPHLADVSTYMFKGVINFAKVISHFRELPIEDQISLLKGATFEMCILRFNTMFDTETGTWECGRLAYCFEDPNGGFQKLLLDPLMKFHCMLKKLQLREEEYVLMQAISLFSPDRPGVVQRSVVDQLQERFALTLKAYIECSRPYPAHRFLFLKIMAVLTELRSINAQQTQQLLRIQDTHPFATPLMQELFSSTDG

CN(C)CCCNCCC#N
inactive: Potency [1] | Potency [2] | Potency [3] | Potency [4] | Potency [5] | outcome [6] | outcome [7] | outcome [8] | outcome [9] | Potency [10] | outcome [11] | outcome [12] | Potency [13]

CCCCC(CC)C(=O)OC(C)C (centres undefined)
inactive: Potency [1] | Potency [2] | Potency [3] | Potency [4] | Potency [5] | outcome [6] | outcome [7] | outcome [8] | outcome [9] | Potency [10] | outcome [11] | Potency [14] | outcome [12] | Potency [15] | Potency [13]

CC(C)c1ccccc1O
inactive: outcome [16] | outcome [17] | Potency [1] | Potency [2] | Potency [3] | Potency [5] | outcome [18] | outcome [6] | Potency [10] | outcome [11] | Potency [14] | outcome [12] | Potency [15] | Potency [13]

C=COCCOCCOC=C
inactive: Potency [1] | Potency [2] | Potency [3] | Potency [4] | Potency [5] | outcome [18] | outcome [6] | outcome [7] | outcome [8] | outcome [9] | Potency [10] | outcome [11] | Potency [14] | outcome [12] | Potency [15] | Potency [13]

CCCCCC1CCCC(=O)O1 (centres undefined)
inactive: outcome [16] | outcome [17] | Potency [1] | Potency [2] | Potency [4] | outcome [18] | outcome [6] | outcome [7] | outcome [8] | outcome [9] | Potency [10] | outcome [11] | Potency [14] | outcome [12] | Potency [15] | Potency [13]

C=C(C)C(=O)OC1CC(C)CC(C)(C)C1 (centres undefined)
inactive: outcome [16] | Potency [1] | Potency [2] | Potency [3] | Potency [4] | Potency [5] | outcome [18] | outcome [6] | outcome [7] | outcome [8] | outcome [9] | Potency [10] | outcome [11] | Potency [14] | outcome [12] | Potency [15] | Potency [13]

CCOC(=O)CC(CC(=O)OCC)(OC(C)=O)C(=O)OCC
inactive: Potency [1] | Potency [2] | Potency [3] | Potency [5] | outcome [18] | outcome [6] | outcome [7] | outcome [8] | outcome [9] | Potency [10] | outcome [11] | Potency [14] | outcome [12] | Potency [15]

CCOC(=O)CCc1ccccc1
inactive: outcome [16] | outcome [17] | Potency [1] | Potency [2] | Potency [3] | Potency [5] | outcome [18] | outcome [6] | outcome [7] | Potency [10] | outcome [11] | Potency [14] | outcome [12] | Potency [15] | Potency [13]

CNCc1ccccc1
inactive: Potency [1] | Potency [2] | Potency [3] | Potency [5] | outcome [18] | outcome [6] | outcome [8] | outcome [9] | Potency [10] | outcome [11] | Potency [14] | outcome [12] | Potency [15] | Potency [13] | max activation [19] -0.758%

COc1cc(C=O)ccc1OC(=O)C(C)C
inactive: outcome [16] | outcome [17] | Potency [1] | Potency [2] | Potency [3] | Potency [5] | outcome [18] | outcome [6] | outcome [7] | outcome [8] | outcome [9] | Potency [10] | outcome [11] | Potency [14] | outcome [12] | Potency [15] | Potency [13]

O=CO
inactive: activity change, negative = cytotoxicity [1] -5.19% [at 8.39 µM] | activity change, negative = inhibition [3] 8.24% [at 8.39 µM] | activity change, negative = cytotoxicity [4] 2.97% [at 8.39 µM] | activity change, negative = cytotoxicity [5] 21.2% [at 8.39 µM] | viability change, negative = cytotoxic [18] -0.889% [at 6.97 µM] | activity change, negative = cytotoxicity [6] 8.49% [at 6.97 µM] | activation [7] 2.26% [at 6.97 µM] | activity change, negative = cytotoxicity [10] -2.18% [at 8.39 µM] | caspase activation [11] 0.203% [at 8.39 µM] | activity change, negative = cytotoxicity [14] -2.32% [at 8.39 µM] | caspase-3/7 activation [12] 0.126% [at 8.39 µM] | activity change, negative = cytotoxicity [15] 4.68% [at 8.39 µM]
active: Potency [2] 2.51 µM

Cc1cccc(NC(=S)N(C)C)c1
active: Potency [4] 30.6 µM
inactive: outcome [16] | outcome [17] | Potency [1] | Potency [5] | outcome [18] | outcome [6] | outcome [7] | outcome [8] | outcome [9] | outcome [11] | Potency [14] | outcome [12] | Potency [15]
